NS1 inh = qHTS Assay for Inhibitors of Influenza NS1 Protein Function; Potency, µM (series often up to 46.1 µM), without a hit: at the top dose activity, positive = more growth; 0.4% of 270,000 active; also: actives are rising curves; nearly all actives have a fitted effect of over 50% in size
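OD600 was taken as the measure of yeast growth restored by compound in an NS1-expressing S. cerevisiae strain. Cells had been washed out of glucose medium and diluted 1:100 into galactose -URA medium, pH 6.0.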
SARS PLpro yeast = qHTS of Yeast-based Assay for SARS-CoV PLP. S. cerevisiae expressing SARS-CoV PLpro, growth rescue. Potency, µM (doses to about 32.9 µM), inactives show at the highest dose activity, positive = growth rescue, most hits filed as activators. 0.19% of 330,000 active; also: 0% is about no effect; nearly all actives have a fitted effect of over 55% in size
Pf growth 96h = Primary qHTS for delayed death inhibitors of the malarial parasite plastid, 96 hour incubation; P. falciparum luciferase reporter growth, 96 h; Potency, µM (doses to about 28.7 µM), for the others: at the top dose activity change, negative = inhibition, usual class: inhibitors; 6.9% of 320,000 active; active = well fitted inhibition curve with a large enough effect; inconclusive = small, poorly fitted or top-dose-only effect, or another doubt; inactive = no such curve, though single readings can be large or run the other way; also: % is scaled to controls: 0 for no effect and ±100 for the full control effect
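Luminescence readout: decreased luciferase signal marks inhibited growth of reporter-expressing P. falciparum in infected red cells (2% hematocrit, 0.05% parasitemia final), exposed to compound two generations (96 h, 37 C, 5% CO2).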
Pf growth 48h = Primary qHTS for delayed death inhibitors of the malarial parasite plastid, 48 hour incubation. AID 504832, 2011. Potency, µM (top dose mostly 28.7 µM), without a hit: at the top dose activity change, negative = inhibition, hits mostly inhibitors. P. falciparum luciferase growth in erythrocytes, 48 h. 5.9% of 310,000 active; active = well fitted inhibition curve with a large enough effect; inconclusive = small, poorly fitted or top-dose-only effect, or another doubt; inactive = no such curve, though single readings can be large or run the other way; also: % is scaled to controls: 0 for no effect and ±100 for the full control effect
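Erythrocytes infected with P. falciparum carrying an integrated firefly luciferase reporter (2% hematocrit, 0.1% parasitemia final) were exposed to compounds in RPMI 1640 with 0.5% Albumax at 37 C, 5% CO2. Growth inhibition was scored as reduced luminescence.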
An asterisk follows results filed as active; ? = inconclusive; nt = not tested or not shown; [ ] = remark or other dose. The list is not random: actives were taken first. Their share in the collection is about 10%. Unless noted, calls follow the shape of the full dose curve. Potency is read from the fitted curve at half-maximal effect.

SMILES | NS1 inh | SARS PLpro yeast | Pf growth 96h | Pf growth 48h
CCN(CC)CCNc1nc(SC)nc2sc3c(c12)CCN(C)C3 | 5% | 0% | ? | ?
Cc1nonc1C1CCCN1Cc1nc(-c2ccccc2Cl)oc1C (stereo unspecified) | -5% | -1% | 100% | ?
Cc1cccc(N2N=C(C(=O)O)CCC2=O)c1 | 2% | -1% | ? | 9.3µM*
CCc1nc(NCCCN2CCOCC2)c2oc3ccccc3c2n1 | -4% | -2% | 5.9µM* | ?
Cc1ccc(S(=O)(=O)CCC(=O)OCC(=O)NCc2ccc(Cl)cc2)cc1 | nt | 1% | -1% | 7%
CC(CC(=O)Nc1ccccc1)NCCCN1CCCC1=O (stereo unspecified) | 2% | -1% | 28% | 11%
N#Cc1ccc(C23CC4(C2)[C@H](CN(P(=O)(c2ccccc2)c2ccccc2)[C@@H]4c2ccccc2)C3c2ccc(Cl)nc2)cc1 (stereo partly specified) | ? | 2% | 4.1µM* | 4.7µM*
O=C(Nc1ccccc1Cl)OC1CN2CCC1CC2 (stereo unspecified) | 3% | -1% | 14% | ?
C=CCn1c(=O)c2ccccc2n2c(SCC(=O)NC)nnc12 | 2% | -2% | 14% | 12%
CCCCCCN(C(=O)CCCCCN1C(=O)NC(c2ccc([N+](=O)[O-])cc2)C(C(=O)OCc2ccccc2)=C1C)C(C(=O)NCCCC)c1ccc(OCC(=O)OC)c(C(=O)OC)c1 (stereo unspecified) | 1% | 1% | 3.3µM* | 1.9µM*
Cn1cc(CNC(=O)c2cc(-c3ccccc3)nc3ccc(Br)cc23)cn1 | 11% | 10% | ? | 13µM*
O=C(O)c1cccc(NC(=O)c2ccc3c(c2)C(=O)N(c2cccc([N+](=O)[O-])c2)C3=O)c1 | -1% | 1% | 5.9µM* | 38%
CCn1c(SCC(=O)NCCc2ccccc2)nc2sc3c(c2c1=O)CCN(C)C3 | -2% | -1% | 0.37µM* | 1.7µM*
CCOc1ccc(-c2cn(CCC#N)cn2)cc1 | -5% | 3% | 6.6µM* | 30%
Cc1sc(NC(=O)c2ccco2)c(C(c2cccnc2)N2CCN(CCO)CC2)c1C (stereo unspecified) | nt | 2% | ? | ?
COc1cc(-c2noc(C)c2-c2ccc3[nH]ccc3c2)cc(OC)c1OC | -9% | -20% | 10µM* | ?
CCOC(=O)C(Oc1ccc2c(-c3ccccc3)cc(=O)oc2c1C)c1ccccc1 (stereo unspecified) | -3% | 2% | ? | 12µM*
CCOc1ccc2[nH]cc(S(=O)(=O)c3ccc(C)cc3)c(=O)c2c1 | -3% | 2% | -8% | ?
N=c1ccn2c(n1)O[C@H]1[C@@H](OP(=O)(O)O)[C@H](CO)O[C@H]12 | -2% | nt | nt | nt
COc1cc(CNCc2cccc(OC)c2OC)cc(OC)c1 | ? | 5% | -9% | 0%
COc1ccc(C(=O)N2CCNC(=O)C2CC(=O)Nc2ccc(C)c(C)c2)cc1 (stereo unspecified) | 5% | -1% | 9.3µM* | 11%
O=C(Nc1ccc(Br)cc1)c1cc([N+](=O)[O-])cc([N+](=O)[O-])c1 | 5% | 4% | 5% | 2.6µM*
COc1ccc(C(C)=O)cc1CN1CC=C(c2ccccc2)CC1 | 1% | -1% | ? | -20%
O=C(CNC1CC1)Nc1cc(C(F)(F)F)ccc1Cl | 7% | -1% | 1.5µM* | 1.2µM*
COc1ccc2nc(N3C(=O)/C(=C/c4ccccc4)NC3=S)sc2c1 | 17% | -4% | 0.83µM* | ?
SMILES | NS1 inh | SARS PLpro yeast | Pf growth 96h | Pf growth 48h
C=CCn1c(SCC(=O)OC)nc2sc3c(c2c1=O)CCN(C)C3 | 14% | -5% | 8% | ?
CCOC(=O)c1oc2nc(CC(C)C)c3c(c2c1N)CCC3 | 4% | -2% | 7.4µM* | ?
Cc1cc(Oc2ccccc2)nc(SCC(=O)Nc2ccc(Cl)c(Cl)c2)n1 | -55% | -24% | 13µM* | nt
COc1cccc(NC(=S)/C(=C(\[O-])c2cc(C)n(-c3ccccc3F)c2C)[n+]2ccc(N(C)C)cc2)c1 | 10% | 1% | 4.1µM* | ?
C=CCN(CC=C)C(=S)NC(=O)c1ccc(-c2ccccc2)cc1 | -51% | -17% | 7.4µM* | nt
O=C(c1ccc2c(c1)OCO2)C1CCCN(Cc2ccc(F)c(F)c2)C1 (stereo unspecified) | -6% | 3% | ? | 7%
O=C(c1ccc(Cl)cc1)C1CCN(C(=O)c2ccc(F)cc2)CC1 | -9% | -5% | 13µM* | -10%
CCNC(=S)N(CCc1c(C)[nH]c2ccc(F)cc12)Cc1cccnc1 | -1% | -1% | 16% | nt
CCN(CC)CC(=O)Nc1sc(C)cc1C(=O)c1ccc(C)cc1 | -3% | 21% | -24% | ?
CN(C)CCC(=O)N1c2ccccc2Sc2ccc(C(F)(F)F)cc21 | -7% | -5% | 0% | 29%
COC(=O)C1=C(c2ccc(F)cc2OCc2ccccc2)C[C@@H]2CC[C@H]1N2C(=O)NCc1ccc2c(c1)OCO2 | nt | -14% | ? | 2.9µM*
O=C(Nc1nnc(Cc2ccccc2)s1)c1ccccc1 | 12% | 19% | ? | 85%
CCOc1ccc(CN(C)C(=O)c2ccc(S(=O)(=O)N(C)c3ccccc3OC)cc2)cc1 | nt | -14% | ? | 13µM*
N#CCc1nn(-c2ccccc2)c2ncnc(N)c12 | -2% | -1% | 26% | -1%
COc1ccc([C@]23Cc4cc(OC)c(OC)cc4C(O2)c2c(cc(-c4ccccc4)oc2=O)O3)cc1 | 20% | -5%[6.58 µM] | ? | ?
c1ccc(-c2c[n+]3c(n2-c2ccccc2)CCC3)cc1 | 7% | 1% | ? | 0.83µM*
Cc1ccc(NC(=O)c2ccc(NC(=O)c3ccccc3)cc2)cc1C | -72% | -5% | 1.2µM* | 25%
CC(C)c1ccc2c(c1)CC[C@H]1[C@@](C)(CN)CCC[C@@]21C | -4% | nt | nt | nt
Cn1c(CC(=O)Nc2ccc(F)cc2)nnc1SCC(=O)Nc1nncs1 | -2% | 3% | 3% | ?
COC(=O)C1=C(c2ccc(-c3ccccc3)c(F)c2)C[C@@H]2CC[C@H]1N2C(=O)NCc1cc(C)oc1C(F)(F)F | nt | 0% | ? | 2.3µM*
CC1CCCN(C(=O)c2cc3ccccc3cc2O)C1 (stereo unspecified) | 2% | -3% | ? | ?
COc1ccc(-c2c(C#N)c(N)nc3c2CCc2ccccc2-3)cc1OC | -26% | -18% | 7.4µM* | 2.3µM*
O=C(Nc1cccc2ccccc12)c1ccc([N+](=O)[O-])cc1 | -11% | 2% | 7.4µM* | 27%

Screens as filed in PubChem.
